Screening results: PubChem, Broad Institute
SIRT5 block – inhibitors of human sirtuin-5 desuccinylase; inhibition, % at 15 µM; AID 652115; 330,000 tested, 1.1% active; Purified SirT5, succinyl-peptide AMC, trypsin-coupled fluorescence; Q9NXA8; in the data active = inhibition above about 15%; inconclusive = no clear call, values can overlap the other calls
Target sequence (Q9NXA8 whole entry, looked up): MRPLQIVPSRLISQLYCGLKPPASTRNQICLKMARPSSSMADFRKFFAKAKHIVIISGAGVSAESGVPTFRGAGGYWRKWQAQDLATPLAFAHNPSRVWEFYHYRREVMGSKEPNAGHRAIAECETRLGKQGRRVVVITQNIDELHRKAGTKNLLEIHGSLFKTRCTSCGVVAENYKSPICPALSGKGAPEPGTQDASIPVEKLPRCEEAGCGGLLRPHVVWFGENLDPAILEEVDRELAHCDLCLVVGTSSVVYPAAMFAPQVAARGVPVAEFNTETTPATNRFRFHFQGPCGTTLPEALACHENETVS
Rtt109 HAT inh – inhibitors of Candida albicans Rtt109/Vps75 histone acetyltransferase; purified Rtt109/Vps75, ThioGlo CoA-SH fluorescence, 4 h; inhibition, % at 34.9 µM; 330,000 tested, 0.16% active; AID 540336;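 active = inhibition of at least 50% in every replicate; inconclusive = best replicate reaches 50% inhibition but some replicates fall short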
ERp5 block – ERp5 (human) disulfide isomerase inhibition; 350,000 tested, 0.05% active; inhibition, % at 9.99 µM; ERp5 insulin aggregation, absorbance 650 nm, 90 min; Q15084;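 active = mean replicate inhibition above about 25%, with every replicate also reaching it, limit read from the data, passing the limit was not always enough; inconclusive = only one of those two criteria met; inactive = neither criterion met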
DENV2 CPE rescue – DENV2-induced cell death inhibition; 350,000 tested, 1.7% active; CPE inhibition, % at 9.99 µM; DENV2-infected cells, cytopathic effect rescue, plate reader; AID 651640; in the data active = CPE inhibition above about 20%, passing the limit was not always enough; inconclusive = no clear call, values can overlap the other calls; tested in BHK-21 cells;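 note: 0% = median of neutral control wells and 100% = median of positive control wells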
PDI turbidity – inhibitors of human protein disulfide isomerase; P07237; PDI insulin aggregation turbidity, A650, 90 min; inhibition, % at 10 µM; 350,000 tested, 0.052% active; AID 588391;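 active = mean inhibition across replicates of 30% or more, whatever share of single replicates reach that level; inconclusive = mean inhibition below 30% while every single replicate reaches 30%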
Numbers without * were called inactive; ? = inconclusive; · = no result shown; ! = not active in a repeat. This is a sample that favours compounds with a hit; in the whole collection about 2.3% have one here.

SMILES	SIRT5 block	Rtt109 HAT inh	ERp5 block	DENV2 CPE rescue	PDI turbidity
COCc1cn(CC[C@H]2CC[C@H](NC(=O)Nc3ccc(OC)cc3)[C@H](CO)O2)nn1	0	·	1	?	·
C[C@H](CO)N1C[C@H](C)[C@H](CN(C)S(=O)(=O)c2ccc(Cl)cc2)OCc2ccccc2-c2ccccc2C1=O	4	·	-5	-3	·
CCCNC(=O)NC(=O)CSc1nnc(-c2c[nH]c3ccccc23)o1	-1	-2	1	-4	8
C/C=C/c1ccc2c(c1)O[C@@H](CN(C)C(=O)c1ccc(F)cc1)[C@H](C)CN([C@H](C)CO)S2(=O)=O	0	·	-3	-9	·
CC1(C)c2[nH]c3ccccc3c2C[C@@H]2C(=O)N(Cc3ccc(F)cc3)C(=O)N21	·	-8	3	-15	17
C[C@H]1CN([C@@H](C)CO)C(=O)c2cccc(NC(=O)Nc3ccc(C(F)(F)F)cc3)c2O[C@@H]1CN(C)C(=O)Nc1ccc(F)cc1	2	-12	0	0	-6
COc1ccc(NC(=O)CN2CCOCC2)cc1S(=O)(=O)N1CCCCC1	0	3	5	2	16
NC(=O)[C@@H]1CCCN1C(=O)[C@H](CCc1ccccc1)NC(=O)[C@H]1O[C@@H](n2cnc3c(N)ncnc32)[C@H](O)[C@@H]1O	1	·	-4	40*	·
O=C(CCC(=O)OCC(=O)c1ccc([N+](=O)[O-])cc1)Nc1ccccc1Cl	·	75*	·	·	-8
COc1cccc(C(=O)Nc2ccc3c(c2)C(=O)N(C)C[C@@H](OC)[C@H](C)CN(CC2CC2)[C@H](C)CO3)c1	1	·	2	0	·
Cc1noc(C)c1NC(=O)Nc1ccc2c(c1)C(=O)N([C@H](C)CO)C[C@@H](C)[C@H](CN(C)Cc1ccc(C(=O)O)cc1)OCCCC[C@@H](C)O2	·	·	·	0	·
O=C(NC1CCCC1)N1CCCCN2[C@H](C1)[C@@H](c1ccc(/C=C/c3ccccc3)cc1)[C@@H]2CO	16*	·	3	-24	·
CCC(=O)N1CCC2(CC1)Oc1ccc(Cl)cc1C(=O)C21CC(c2ccc(Cl)cc2)=NO1 (stereo not given)	·	0	4	90*	-2
O=S(=O)(N[C@H]1CC[C@H](CCn2cc(-c3cccc(F)c3)nn2)O[C@H]1CO)c1ccc(F)cc1	25*	·	-3	-6	·
C[C@H]1CN([C@@H](C)CO)C(=O)Cc2cc(NS(=O)(=O)c3ccc(F)cc3)ccc2O[C@@H]1CN(C)Cc1ccc(C(F)(F)F)cc1	20*	·	2	4	·
COc1ccc(S(=O)(=O)Nc2ccc3c(c2)C(=O)N([C@H](C)CO)C[C@H](C)[C@@H](CN(C)C(=O)CCC(F)(F)F)OCCCC[C@@H](C)O3)cc1	1	·	-3	10	·
COc1ccc(S(=O)(=O)N2CCCC2C(=O)NCC(=O)Nc2cccc(Cl)c2C)cc1 (stereo not given)	2	4	6	70*	14
O=C(C[C@@H]1C[C@@H]2c3cc(NS(=O)(=O)c4ccc(F)cc4)ccc3O[C@@H]2[C@H](CO)O1)NCc1ccncc1	-3	·	9	-6	·
Cc1ccc(S(=O)(=O)Nc2ccc3c(c2)C(=O)N([C@@H](C)CO)C[C@@H](C)[C@H](CN(C)Cc2ccc(-c4ccccc4)cc2)O3)cc1	-4	·	-14	0	·
O=C(Nc1ccc2c(c1)OCCO2)C(c1ccnc2ccccc12)n1c(=O)c(-c2ccco2)nc2ccccc21 (stereo not given)	-2	·	8	50*	·
O=C(CSc1nnc2ccccn12)NNC(=O)c1cccc(Cl)c1	-4	58*	12	8	4
COc1cccc(/C=C2/SC(=S)N(CCC(=O)N3CCOCC3)C2=O)c1	1	8	-4	-4	-3
COc1ccccc1NC(=O)N1CC(=O)N2[C@@H](CO)[C@@H](c3ccc(C#Cc4ccc(F)cc4)cc3)[C@@H]2C1	3	·	4	2	·
COc1ccc(Cl)cc1-c1cc(C(=O)N[C@H](C)c2ccccc2)[nH]n1	-4	·	5	74*	4
COc1ccc2c3c([nH]c2c1)[C@@H](CO)N(Cc1cc(F)ccc1F)CC31CN(C(=O)CN(C)C)C1	0	·	-3	18	·
CCn1cc(C(=O)O)c(=O)c2cnc(N3CCN(C(=S)Nc4ccccc4Cl)CC3)nc21	16*	-14	2	-8	2
CC(C)OC(=O)N(C)c1ccc(C(O)(C(F)(F)F)C(F)(F)F)cc1	·	55*	·	·	-3
Cc1cn(CC(=O)NCCCn2ccnc2)c(=O)[nH]c1=O	15*	9	-2	-2	6
C[C@H](O)C#Cc1cnc2c(c1)C(=O)N([C@@H](C)CO)C[C@H](C)[C@H](CN(C)Cc1cccc(F)c1)O2	-1	·	7	1	·
C[C@H](CO)N1C[C@H](C)[C@@H](CN(C)Cc2ccc(Cl)c(Cl)c2)Oc2ccc(NC(=O)Cc3cn(C)c4ccccc34)cc2C1=O	-1	·	-14	-1	·
